Compounds with a hit are over-represented: about 6% of the library has one in this group of screens.
Tau FP inhib = qHTS for Inhibitors of Tau Fibril Formation, Fluorescence Polarization | Microtubule-associated protein tau (Homo sapiens), P10636 | K18 P301L tau heparin fibrillization, Alexa594 FP, 6 h | Potency, µM (titrated, usually from 57.7 µM), inactives show at the top dose activity, negative = inhibition, usual class: inhibitors | actives 0.39% (n = 280,000) | AID 1468, 2008; note: nearly all actives have a fitted effect of over 55% in size
Target sequence (P10636 561-689 P618L limits assumed): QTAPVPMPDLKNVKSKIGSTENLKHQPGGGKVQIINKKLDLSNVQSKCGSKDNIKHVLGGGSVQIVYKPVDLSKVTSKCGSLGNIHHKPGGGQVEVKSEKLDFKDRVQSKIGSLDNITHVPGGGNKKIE
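Steps: dispense K18 P301L tau (15 uM plus 0.24 uM Alexa 594 tracer, final) in pH 7 sodium acetate; add compound; add heparin (20 uM final); incubate 6 hr, 37 C; add ThT (30 uM final); after 1 hr ambient, read FP.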
Tau fluor counter = Counterscreen qHTS for Inhibitors of Tau Fibril Formation, Fluorescence Polarization; tau K18 P301L Alexa594 fluorescence, heparin fibrillization; Potency, µM (highest dose often 57.7 µM), without a hit: at the top dose activity change, negative = decrease; actives 0.93% (n = 280,000); AID 1463, 2008; note: nearly all actives have a fitted effect of over 55% in size
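Human tau K18 P301L (15 uM unlabeled, 0.24 uM Alexa 594-labeled) in 100 mM sodium acetate pH 7 with 20 uM heparin, 6 hr at 37 C. ThT 30 uM added, 1 hr ambient; Alexa 594 FP and total fluorescence read at 555/632 nm.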
Sfp PPTase inh = qHTS Assay for Inhibitors of Bacillus subtilis Sfp phosphopantetheinyl transferase (PPTase); 4'-phosphopantetheinyl transferase ffp (Bacillus subtilis), Q9F4F7; actives 3.5% (n = 310,000); Biochemical Sfp PPTase activity, qHTS; Potency, µM, for inactives: largest response in the series, negative = inhibition, actives largely listed as inhibitors;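 note: the enzyme is Sfp with the accession as filed and its product quenches rhodamine fluorescence; 0% = enzyme reaction without inhibitor and -100% = no enzyme wells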
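Fluorescence-quenching assay with 15 nM Sfp, 5 uM rhodamine-CoA and 12.5 uM BHQ-2-labelled ybbR peptide in pH 7.6 Hepes/MgCl2 buffer. Enzyme was pre-incubated with compound for 15 min at room temperature. Rate was taken from the 30-min fluorescence change (525/598 nm).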
PLK1 PBD block = qHTS for Inhibitors of PLK1-PDB (polo-like kinase 1 - polo-box domain): Primary Screen | Serine/threonine-protein kinase PLK1 (Homo sapiens), P53350 | Plk1 PBD binding of FITC phosphopeptide, fluorescence polarization | Potency, µM, for the others: max response, negative = inhibition, most hits filed as inhibitors | actives 2.8% (n = 360,000) | AID 720504, 2013; note: series mostly up to about 57 µM; nearly all actives have a fitted effect of over 65% in size
Target sequence (P53350 whole entry, looked up, the tested form may be a part): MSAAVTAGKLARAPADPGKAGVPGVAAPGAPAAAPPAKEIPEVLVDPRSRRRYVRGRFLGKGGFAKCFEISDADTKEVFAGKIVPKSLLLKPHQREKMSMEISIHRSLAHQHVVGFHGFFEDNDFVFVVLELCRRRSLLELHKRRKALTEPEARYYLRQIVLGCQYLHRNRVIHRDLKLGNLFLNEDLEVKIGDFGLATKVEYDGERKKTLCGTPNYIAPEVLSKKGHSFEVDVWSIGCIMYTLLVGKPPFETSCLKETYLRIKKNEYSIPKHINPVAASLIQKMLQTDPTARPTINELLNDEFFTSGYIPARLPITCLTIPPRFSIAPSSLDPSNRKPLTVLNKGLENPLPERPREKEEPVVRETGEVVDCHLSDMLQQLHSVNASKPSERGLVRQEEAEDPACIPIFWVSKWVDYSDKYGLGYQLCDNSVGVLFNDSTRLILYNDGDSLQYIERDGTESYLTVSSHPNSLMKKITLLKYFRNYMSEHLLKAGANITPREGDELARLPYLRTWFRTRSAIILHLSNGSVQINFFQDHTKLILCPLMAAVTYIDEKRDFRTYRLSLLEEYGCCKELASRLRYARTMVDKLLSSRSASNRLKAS
VDR inhibitor = Inhibitors of the vitamin D receptor (VDR): qHTS; AID 504847, 2011; VDR-SRC2-3 peptide fluorescence polarization, 2 h; Vitamin D3 receptor (Homo sapiens), P11473; actives 0.93% (n = 400,000); Potency, µM, for inactives: max response, negative = inhibition, most hits filed as inhibitors
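Reagent solutions, kept cold and dark, are dispensed first; compounds are then pinned in at 23 nl, plates briefly spun, and incubated 2 h at ambient temperature. Inhibition of VDR–SRC2-3 peptide binding is read by fluorescence polarization.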
Tau ThT inhib = qHTS for Inhibitors of Tau Fibril Formation, Thioflavin T Binding. recombinant tau K18 P301L (four-repeat tau fragment), heparin-induced fibrillization, ThT fluorescence. actives 2.1% (n = 270,000). Potency, µM (highest dose often 57.4 µM), for the others: at the highest dose activity, negative = inhibition, most hits filed as inhibitors. AID 1460, 2008. Microtubule-associated protein tau (Homo sapiens), P10636; note: nearly all actives have a fitted effect of over 55% in size
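Heparin-induced fibrillization of the P301L-mutant K18 repeat-domain fragment of human tau was followed by ThT binding in quantitative high-throughput format.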
Numbers without * were called inactive; ? = inconclusive; · = no result shown; [ ] = another dose, or the depositor's remark. Calls come from the whole dose curve; as a rule, active = well fitted curve in the direction sought with a large enough effect; inconclusive = small, poorly fitted or top-dose-only effect, or another doubt; inactive = no such curve, though single readings can be large; an effect the other way counts as inactive or inconclusive. Unless noted, % is set by controls: 0 for no effect and ±100 for the full control effect; potency is the fitted concentration of half-maximal effect.

SMILES	Tau FP inhib	Tau fluor counter	Sfp PPTase inh	PLK1 PBD block	VDR inhibitor	Tau ThT inhib
C=CCN1C(=O)/C(=C\C=C2\N(C)c3ccccc3C2(C)C)SC1=S	-7.5%	16.8%	-15.5%	?	17.4%	?
Cc1ccc2nc(/C(C#N)=C\c3ccc(N4CCCCC4)c([N+](=O)[O-])c3)[nH]c2c1	7.4%	-29.7%	-8.1%	-18.1%	-5.0%	3.16µM*
COc1ccc(C(=O)Oc2ccc3oc(=O)sc3c2)cc1	-11.8%	-23.9%	50.1µM*	-24.2%	?	-20.7%
COC(=O)c1c(-c2cccnc2)csc1NC(=O)c1ccc2c(c1)OCO2	·	·	?	-28.8%	89.1µM*	·
CCSc1nc2n(n1)C(c1ccc(C(=O)O)cc1)C(C(=O)Nc1ccccc1C)=C(C)N2 (stereo not given)	-8.0%	-2.4%	·	·	5.0%	0.9%
CN1C(=O)/C(=C/c2ccc(-c3ccccc3[N+](=O)[O-])o2)SC1=Nc1ccc(Cl)c(C(=O)O)c1	-11.1%	-13.7%	14.1µM*	26.7µM*	?	14.1µM*
Cc1ccc(C(=O)c2cn(Cc3cc(C)ccc3C)c3nc(C)ccc3c2=O)cc1	6.5%	-14.3%	·	·	5.8%	?
Cc1cc(C(=O)NC2CCCCCCC2)ccc1[N+](=O)[O-]	·	·	·	-9.8%	-4.0%	·
CC(C(=O)O)N1C(=O)/C(=C/c2cccn2C)SC1=S (stereo not given)	0.2%	-7.8%	56.2µM*	40.9%	-7.3%	17.8µM*
Cc1ccccc1-n1c(N)c(C(=O)Nc2ccc(F)cc2)sc1=S	0.1%	1.0%	?	?	-7.0%	0.6%
O=C(CSc1nc2cc3ccccc3cc2[nH]1)Nc1cccc(C(F)(F)F)c1	3.16µM*	?	·	·	4.3%	-6.4%
O=C(C[n+]1ccc(C(=O)N/N=C/c2ccc(O)cc2)cc1)c1ccccc1	-15.9%	?	?	-4.3%	-11.9%	8.91µM*
O=C(O)c1ccccc1C(=O)Nc1ccccn1	2.1%	2.4%	12.7%	-2.2%	-3.7%	4.2%
O=C(CC1NCCc2ccccc21)Nc1ccccc1 (stereo not given)	6.7%	-1.5%	1.5%	-7.5%	-2.5%	-2.5%
CCCCN(C)CC(O)Cn1cc(/C=C/C(=O)c2ccc(Br)cc2)c2ccccc21 (stereo not given)	9.7%	?	·	·	16.4%	20µM*
N#Cc1nc(COc2ccccc2)oc1N1CCN(Cc2ccccc2)CC1	1.7%	-10.5%	12.4%	29.9µM*	-12.6%	?
O=C1OC(c2ccccc2)=N/C1=C\C=C\c1ccco1	-4.4%	-12.3%	39.8µM*	-14.7%	-14.4%	14.1µM*
Nc1ccc(O)cc1C(=O)OCC(=O)c1ccc(C2CCCCC2)cc1	-0.6%	12.6µM*[quencher]	-20.0%	5.3%	-21.5%	?
Cc1ccc2cccc(NC(=O)c3ccc(C#N)cc3F)c2n1	-0.7%	-8.5%	·	·	-2.5%	-0.9%
CCC1CCCCN1Cc1nc2c(c(=O)n(C)c(=O)n2C)n1Cc1c(F)cccc1Cl (stereo not given)	·	·	·	·	5.6%	·
Cn1sc(NC(=O)c2ccc(Cl)cc2)nc1=O	1.3%	1.8%	56.2µM*	-8.1%	-7.2%	15.4%
O=C(Cn1cc(S(=O)(=O)Cc2cccc(F)c2)c2ccccc21)N1CCOCC1	·	·	56.2µM*	-12.5%	1.1%	·
Cc1cc(C)nc(NS(=O)(=O)c2ccc(NC(=O)Cc3ccccc3)cc2)n1	-1.5%	-4.5%	-0.1%	?	-10.8%	-5.2%
COC(=O)c1ccc(C(/C=C/[C@@H](C)C(=O)N(C)C)NC(=O)OCc2ccccc2)cc1 (stereo not given in full)	14.2%	0.8%	3.6%	·	·	1.4%
Cc1ccc(CNC(=O)C2CCN(S(=O)(=O)c3c(C)noc3/C=C/c3ccccc3F)CC2)o1	0.4%	-5.7%	·	·	6.3%	-0.1%
SMILES	Tau FP inhib	Tau fluor counter	Sfp PPTase inh	PLK1 PBD block	VDR inhibitor	Tau ThT inhib
Cc1ccc(S(=O)(=O)Nc2cccc(Oc3cnccn3)c2)cc1	2.4%	-3.1%	2.4%	26.7µM*	-23.7%	?
Cc1ccc(S(=O)(=O)N2CC=C(C(=O)NC3CCCC3)CC2)cc1	·	·	5.7%	26.7µM*	?	·
CCC(=O)Nc1ccc(C(=O)CSc2nnc(-c3ccc(O)cc3)n2CC2CCCO2)cc1 (stereo not given)	-13.8%	-19.1%	79.4µM*	-12.5%	-3.2%	-12.3%
Cc1cccc(C(=O)n2c(=S)nc3cc(C)ccn32)c1	?	-25.9%	8.91µM*	21.2µM*	-19.0%	?
O=C(Cc1ccccc1)Nc1nc(=O)c2ccccc2s1	1.1%	-10.0%	?	-21.1%	-6.4%	-8.3%
COc1cccc(C(=O)Nc2ccc(Oc3cccc(C(F)(F)F)c3)nc2)c1	?	-28.8%	34.6%	-4.2%	-6.9%	-1.3%
Cc1nn(C(C)(C)C)c(OC(=O)c2c(F)cccc2F)c1Sc1ccccc1	-11.0%	-26.0%	·	·	-11.0%	-22.4%
COc1ccccc1NC(=O)C1=C(C)Nc2nc(SCc3cc(C)ccc3C)nn2C1c1ccccc1 (stereo not given)	?	-2.6%	·	·	18.4%	5.5%
O=C(Nc1ccc(CN2CCCCC2)cc1)Nc1ccc(Br)cc1Cl	?	?	79.4µM*	-11.2%	-13.2%	-0.2%
COc1ccc(C2=Nn3c(nnc3-c3ccccc3O)SC2)cc1OC	·	·	44.7µM*	·	·	·
Cc1cc(-c2ccccc2)nc(N(C)NC(=O)C2CC2)c1S(C)(=O)=O	10.2%	4.9%	7.0%	-4.0%	8.7%	-6.8%
COC(=O)c1nn(-c2ccc(OC)cc2)c(=O)cc1Sc1ccc(C)cc1	-8.3%	-15.2%	4.1%	-5.9%	-4.0%	-17.8%
Cc1nc2ccc(NC(=S)NCCCO)cc2nc1C	?	-24.1%	56.2µM*	-25.7%	-5.4%	?
CCc1ccccc1Oc1nc(NCc2ccccc2)nc2ccsc12	·	·	·	0.0%	·	·
Cc1cc2cc3c(cc2nc1SCC(=O)N1c2ccccc2CC1C)OCO3 (stereo not given)	-11.4%	-17.3%	4.3%	-4.0%	16.4%	-11.5%
O=C(N/N=C/c1ccc(-c2cccc([N+](=O)[O-])c2)o1)c1ccc([N+](=O)[O-])cc1	10.2%	?	2.3%	-14.6%	-6.4%	5.62µM*
Cc1ccc(NC(=O)c2ccc(NCCCN3CCC(C)CC3)c([N+](=O)[O-])c2)cc1F	-6.1%	-26.7%	-11.9%	-27.9%	-0.6%	?
CCC(C)N=C1SCC(C)(/C=N/O)S1 (stereo not given)	-10.1%	-10.5%	10.6%	-14.2%	8.0%	?
Cc1cc(/C=N/n2cnnc2)c(C)n1-c1ccc(OCc2ccc(Cl)cc2Cl)cc1	11.4%	-27.7%	35.5µM*	-6.4%	2.3%	?

Source: PubChem BioAssay (National Center for Advancing Translational Sciences (NCATS))
